The source of these data is PubChem BioAssay (EPA / NIEHS).

Records with an inconclusive call do not appear. Active and inactive are the calls of the source. How the source made its calls, unless noted: active means hit-call score of the fitted dose curve at least 0.9, where 1 is the maximum; inactive means score below 0.9.

The target of assay [1] is Myc proto-oncogene protein (Homo sapiens) (UniProt P01106). Put plainly: ATG_Myc_CIS: Attagene CIS-FACTORIAL HepG2 Assay for human Myelocytomatosis (Myc) Proto-Oncogene Transcription Factor (AID 2282990). The settings on record: HepG2, Attagene cis-reporter transcription factor activity; actives raise or lower the signal. The procedure, abridged: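 Read-out: fluorescent reporter mRNA fragments resolved by capillary electrophoresis after RT-PCR. Human HepG2 liver cells carried transfected cis-element reporter units and were dosed for 24 h. Gain or loss of signal fitted relative to DMSO baseline.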
Myc proto-oncogene protein (Homo sapiens), sequence (P01106 whole entry, looked up, the tested form may be a part): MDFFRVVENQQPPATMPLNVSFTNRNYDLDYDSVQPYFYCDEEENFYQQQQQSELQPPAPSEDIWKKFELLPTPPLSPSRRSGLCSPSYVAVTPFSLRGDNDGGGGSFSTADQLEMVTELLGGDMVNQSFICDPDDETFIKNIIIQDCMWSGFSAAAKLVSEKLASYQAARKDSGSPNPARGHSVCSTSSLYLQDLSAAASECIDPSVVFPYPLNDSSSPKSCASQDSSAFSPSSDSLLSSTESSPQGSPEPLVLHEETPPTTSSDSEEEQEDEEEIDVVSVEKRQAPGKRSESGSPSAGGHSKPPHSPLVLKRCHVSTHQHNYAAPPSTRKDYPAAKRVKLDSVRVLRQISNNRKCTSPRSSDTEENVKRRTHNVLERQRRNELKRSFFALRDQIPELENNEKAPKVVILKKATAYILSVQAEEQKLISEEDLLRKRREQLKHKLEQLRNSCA

The nature of assay [2]: ATG_NF_kB_CIS: Attagene CIS-FACTORIAL HepG2 Assay for human Nuclear Factor Kappa B (NF-kB) (AID 2282991). The settings on record: HepG2 Attagene cis-factorial NF-kB reporter mRNA; actives raise or lower the signal. A digest of the protocol:
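Endogenous transcription factor activity in HepG2 was captured via cis-regulated reporter constructs; after 24 h dosing, reporter mRNA was reverse-transcribed, amplified, fluorescently labelled and sized by capillary electrophoresis, with activity fitted bidirectionally relative to DMSO.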

Assay [3] in a line: ATG_NRF2_ARE_CIS: Attagene CIS-FACTORIAL HepG2 Assay for human Nuclear Factor Erythroid 2 Related Factor 2 (NFR2) response to Antioxidant Response Elements (ARE) (AID 2282992).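 On AC50: reporter mRNA level measured by RT-PCR and capillary electrophoresis fluorescence.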 The settings on record: HepG2 Attagene ARE/NRF2 reporter, transcription factor activity; actives raise or lower the signal. The procedure, abridged: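 Fluorescence intensity of reporter-specific cDNA fragments, separated by capillary electrophoresis, reflects mRNA induction in transfected HepG2 cells at 24 h. Activity is fitted bidirectionally, DMSO serving as baseline.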

Assay [4] can be described thus: ATG_Oct_MLP_CIS: Attagene CIS-FACTORIAL HepG2 Assay for human Octamer-Binding Transcription Factor (Oct) (AID 2282993). The settings on record: HepG2 Attagene cis-factorial Oct reporter, mRNA; actives raise or lower the signal. The procedure, abridged:
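Read-out: reporter mRNA via RT-PCR plus capillary electrophoresis of 6-FAM-labelled fragments. Transiently transfected HepG2, 24 h exposure, endogenous TF activity on cis elements. Gain or loss of signal fitted relative to DMSO.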

In assay [5] the target is Cellular tumor antigen p53 (Homo sapiens) (UniProt P04637). Put plainly: ATG_p53_CIS: Attagene CIS-FACTORIAL HepG2 Assay for human p53 Transcription Factor (AID 2282994). The settings on record: HepG2 p53 cis-element reporter, Attagene mRNA; actives raise or lower the signal. The procedure, abridged: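 Transiently transfected HepG2 (multiple cis reporter transcription units); exposure 24 h; reporter RNA via RT-PCR, 6-FAM extension, 2 h HpaI digest at 37 C, CE detection; DMSO baseline.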
Cellular tumor antigen p53 (Homo sapiens), sequence (P04637 whole entry, looked up): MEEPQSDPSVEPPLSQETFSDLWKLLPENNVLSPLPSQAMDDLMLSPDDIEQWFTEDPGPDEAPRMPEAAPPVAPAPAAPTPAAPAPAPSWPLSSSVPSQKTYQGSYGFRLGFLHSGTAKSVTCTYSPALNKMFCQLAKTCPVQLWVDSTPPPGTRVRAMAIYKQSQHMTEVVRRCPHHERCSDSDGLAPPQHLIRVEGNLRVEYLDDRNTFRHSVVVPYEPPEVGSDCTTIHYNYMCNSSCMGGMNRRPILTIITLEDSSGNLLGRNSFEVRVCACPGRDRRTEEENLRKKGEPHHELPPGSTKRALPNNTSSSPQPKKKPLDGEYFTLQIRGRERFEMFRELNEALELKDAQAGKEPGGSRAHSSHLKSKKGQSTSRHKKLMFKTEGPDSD

Assay [6] is described as follows: BSK_3C_TissueFactor: BioMAP Diversity Plus: 3C Assay for Tissue Factor Biomarker Activity (AID 2282997). The settings on record: BioMAP 3C HUVEC, tissue factor biomarker readout; actives raise or lower the signal. A digest of the protocol: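 Cells used were primary human umbilical vein endothelial cells. They were dosed with chemical, and after 24 h Tissue Factor was quantified by ELISA. Curves were fitted bidirectionally with DMSO as baseline.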

The nature of assay [7]: BSK_3C_uPAR: BioMAP Diversity Plus: 3C Assay for Urokinase-type plasminogen activator receptor (uPAR) Biomarker Activity (AID 2282998). The settings on record: BioMAP 3C HUVEC, uPAR biomarker ELISA; actives raise or lower the signal. A digest of the protocol: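 HUVEC primary cells; 24 h post-dose; uPAR by ELISA; gain or loss of signal fitted bidirectionally vs DMSO baseline.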

In assay [8] the target is human Peroxisome Proliferator-activated Receptor delta (PPARd), PPARD (gene 5467) (UniProt Q03181). In words: ATG_PPARd_TRANS: Attagene TRANS-FACTORIAL HepG2 Assay for human Peroxisome Proliferator-activated Receptor delta (PPARd) (AID 2283002; active means hit-call score of the fitted dose curve at least 0.9, where 1 is the maximum). The procedure, abridged: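 Read-out: reporter mRNA induction, quantified by fluorescent RT-PCR products resolved by capillary electrophoresis. Human HepG2 liver cells carried transiently transfected Gal4-UAS reporter constructs with chimeric NR-Gal4 fusions. Cells were dosed for 24 h; DMSO served as baseline.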
human Peroxisome Proliferator-activated Receptor delta (PPARd), PPARD (gene 5467), sequence (Q03181 whole entry, looked up, the tested form may be a part): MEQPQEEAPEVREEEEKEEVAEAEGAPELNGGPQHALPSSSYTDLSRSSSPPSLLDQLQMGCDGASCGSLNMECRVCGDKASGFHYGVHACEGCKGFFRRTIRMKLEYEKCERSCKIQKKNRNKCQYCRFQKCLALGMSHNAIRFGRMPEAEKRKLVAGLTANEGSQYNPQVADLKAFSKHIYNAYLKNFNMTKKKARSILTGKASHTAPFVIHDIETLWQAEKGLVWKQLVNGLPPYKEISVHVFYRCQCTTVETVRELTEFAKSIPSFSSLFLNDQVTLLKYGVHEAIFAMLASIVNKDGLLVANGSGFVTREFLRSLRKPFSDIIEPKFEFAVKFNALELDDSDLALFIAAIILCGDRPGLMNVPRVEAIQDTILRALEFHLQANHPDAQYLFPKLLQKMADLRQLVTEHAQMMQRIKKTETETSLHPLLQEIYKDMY

Read-out in assay [9]: Intercellular Adhesion Molecule 1 (ICAM1), ICAM1 (gene 3383)
Put plainly: BSK_3C_ICAM1: BioMAP Diversity Plus: 3C Assay for Intercellular Adhesion Molecule 1 (ICAM1) Biomarker Activity (AID 2283003). The settings on record: primary human endothelial cells (HUVEC); actives raise or lower the signal. A digest of the protocol: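 Chemicals are dosed onto primary human umbilical vein endothelium (3C system). After 24 h, ICAM-1 is measured by ELISA, and responses are fitted bidirectionally relative to DMSO.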

Assay [10] is described as follows: BSK_3C_Proliferation: Cell Proliferation Assessment in the BioMAP Diversity Plus: 3C Assay (AID 2283006).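 On AC50: potency may reflect either rise or fall in cell number versus DMSO.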 The settings on record: primary human endothelial cells (HUVEC). The procedure, abridged: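 Cells (human umbilical vein endothelial, sub-confluent) receive test chemical; after 48 h they are fixed in 10% trichloroacetic acid, stained with 0.1% SRB and read at 560 nm. Activity is referenced to DMSO, fitting increases and decreases.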

Assay [11] has as its target Nuclear receptor subfamily 1 group I member 2 (Homo sapiens) (UniProt O75469). In words: ATG_PXR_TRANS: Attagene TRANS-FACTORIAL HepG2 Assay for human Pregnane X Receptor (PXR) (AID 2283008; active means hit-call score of the fitted dose curve at least 0.9, where 1 is the maximum). The procedure, abridged:
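Transient HepG2 transfectants carrying multiplexed reporter transcription units; PXR activity read through a Gal4 chimera. 24 h exposure. RT-PCR/CE fluorescence; upward curve fit referenced to DMSO.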

In assay [12] the target is human Retinoic Acid Receptor gamma (RARg), RARG (gene 5916) (UniProt P13631). Put plainly: ATG_RARg_TRANS: Attagene TRANS-FACTORIAL HepG2 Assay for human Retinoic Acid Receptor gamma (RARg) (AID 2283009; active means hit-call score of the fitted dose curve at least 0.9, where 1 is the maximum). The procedure, abridged: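 TRANS format measured activity of exogenous NR-GAL4 fusion (RARg) in transfected HepG2 liver cells after 24 h dosing. Induced reporter RNA was detected by RT-PCR/capillary electrophoresis fluorescence, analysed in the positive direction against DMSO.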
human Retinoic Acid Receptor gamma (RARg), RARG (gene 5916), sequence (P13631 whole entry, looked up, the tested form may be a part): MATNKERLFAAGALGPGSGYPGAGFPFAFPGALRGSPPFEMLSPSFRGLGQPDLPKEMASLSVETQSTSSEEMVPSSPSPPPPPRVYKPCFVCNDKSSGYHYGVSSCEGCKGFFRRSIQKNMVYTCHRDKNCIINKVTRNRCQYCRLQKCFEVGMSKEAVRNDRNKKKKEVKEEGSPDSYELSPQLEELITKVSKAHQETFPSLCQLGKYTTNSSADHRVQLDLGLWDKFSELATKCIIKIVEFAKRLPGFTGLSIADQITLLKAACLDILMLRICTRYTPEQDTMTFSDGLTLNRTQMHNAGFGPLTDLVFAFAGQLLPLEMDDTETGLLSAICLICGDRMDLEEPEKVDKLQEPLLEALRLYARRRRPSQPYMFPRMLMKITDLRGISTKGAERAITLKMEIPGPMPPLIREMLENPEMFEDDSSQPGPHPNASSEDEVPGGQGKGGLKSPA

Assay [13] concerns the target human RAR-related Orphan Receptor beta (RORb), RORB (gene 6096) (UniProt Q92753). In words: ATG_RORb_TRANS: Attagene TRANS-FACTORIAL HepG2 Assay for human RAR-related Orphan Receptor beta (RORb) (AID 2283010; active means hit-call score of the fitted dose curve at least 0.9, where 1 is the maximum). A digest of the protocol:
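Transfect HepG2 with multiple GAL4-UAS reporter transcription units; dose chemicals for 24 h; isolate RNA, reverse-transcribe and PCR-amplify reporter sequences; label, digest and resolve fragments by capillary electrophoresis; fit increases relative to DMSO.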

The target of assay [14] is human RAR-related Orphan Receptor gamma (RORg), RORC (gene 6097) (UniProt P51449). Put plainly: ATG_RORg_TRANS: Attagene TRANS-FACTORIAL HepG2 Assay for human RAR-related Orphan Receptor gamma (RORg) (AID 2283011; active means hit-call score of the fitted dose curve at least 0.9, where 1 is the maximum). The procedure, abridged: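 Activity is scored as increase in GAL4-UAS reporter mRNA over DMSO, detected by fluorescent RT-PCR and capillary electrophoresis in HepG2 cells transiently expressing a RORg-Gal4 chimera, 24 h after dosing.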
human RAR-related Orphan Receptor gamma (RORg), RORC (gene 6097), sequence (P51449 whole entry, looked up, the tested form may be a part): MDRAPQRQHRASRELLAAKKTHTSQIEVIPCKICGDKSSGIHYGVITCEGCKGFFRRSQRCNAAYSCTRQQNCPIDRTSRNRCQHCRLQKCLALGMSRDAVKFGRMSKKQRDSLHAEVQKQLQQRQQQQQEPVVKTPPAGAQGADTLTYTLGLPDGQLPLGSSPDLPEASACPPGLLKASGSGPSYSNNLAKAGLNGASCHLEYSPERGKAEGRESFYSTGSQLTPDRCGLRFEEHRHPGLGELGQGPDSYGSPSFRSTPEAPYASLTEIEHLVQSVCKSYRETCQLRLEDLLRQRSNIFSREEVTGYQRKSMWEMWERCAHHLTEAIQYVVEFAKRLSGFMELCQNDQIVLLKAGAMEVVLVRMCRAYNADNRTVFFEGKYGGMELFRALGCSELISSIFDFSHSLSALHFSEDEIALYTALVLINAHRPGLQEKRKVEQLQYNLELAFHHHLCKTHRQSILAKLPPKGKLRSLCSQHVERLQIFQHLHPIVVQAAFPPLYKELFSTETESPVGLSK

Assay [15] in a line: BSK_4H_Eotaxin3: BioMAP Diversity Plus: 4H Assay for Eotaxin 3 Biomarker Activity (AID 2283000).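 On outcome: CCL26 protein level quantified by ELISA in parallel with SRB cytotoxicity check.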 The settings on record: primary human endothelial cells (HUVEC); actives raise or lower the signal. A digest of the protocol: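 Endothelial primary cells (human umbilical vein) exposed to compound for 24 h. ELISA detection of Eotaxin-3.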
Assay [16] addresses human Peroxisome Proliferator-activated Receptor alpha (PPARa), PPARA (gene 5465) (UniProt Q07869). Put plainly: ATG_PPARa_TRANS: Attagene TRANS-FACTORIAL HepG2 Assay for human Peroxisome Proliferator-activated Receptor alpha (PPARa) (AID 2283001; active means hit-call score of the fitted dose curve at least 0.9, where 1 is the maximum). The procedure, abridged:
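HepG2, transient MRTU transfection, 24 h treatment. RT-PCR → FAM labelling → capillary electrophoresis. Fit vs DMSO, positive direction.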

For assay [17], the target named is human Retinoic Acid Receptor beta (RARb), RARB (gene 5915) (UniProt P10826). In words: ATG_RARb_TRANS: Attagene TRANS-FACTORIAL HepG2 Assay for human Retinoic Acid Receptor beta (AID 2283004; active means hit-call score of the fitted dose curve at least 0.9, where 1 is the maximum). A digest of the protocol: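 HepG2, transient MRTU transfection, NR–Gal4 chimera, 24 h treatment; RT-PCR plus CE fluorescence detection of reporter mRNA; gain of signal vs DMSO.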
human Retinoic Acid Receptor beta (RARb), RARB (gene 5915), sequence (P10826 whole entry, looked up, the tested form may be a part): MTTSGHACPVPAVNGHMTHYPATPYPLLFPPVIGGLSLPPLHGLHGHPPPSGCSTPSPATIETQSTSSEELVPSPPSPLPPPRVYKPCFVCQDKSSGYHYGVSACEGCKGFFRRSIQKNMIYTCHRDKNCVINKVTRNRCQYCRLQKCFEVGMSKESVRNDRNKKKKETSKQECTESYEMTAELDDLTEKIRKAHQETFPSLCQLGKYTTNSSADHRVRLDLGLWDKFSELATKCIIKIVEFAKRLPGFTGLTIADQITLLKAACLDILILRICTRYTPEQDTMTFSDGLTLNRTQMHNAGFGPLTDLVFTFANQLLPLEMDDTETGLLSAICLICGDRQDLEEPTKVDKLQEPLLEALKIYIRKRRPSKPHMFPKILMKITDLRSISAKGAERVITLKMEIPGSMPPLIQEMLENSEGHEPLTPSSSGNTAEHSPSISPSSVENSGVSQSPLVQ

Assay [18] concerns the target Retinoic acid receptor alpha (Homo sapiens) (UniProt P10276). In words: ATG_RARa_TRANS: Attagene TRANS-FACTORIAL HepG2 Assay for human Retinoic Acid Receptor alpha (RARa) (AID 2283005; active means hit-call score of the fitted dose curve at least 0.9, where 1 is the maximum). The procedure, abridged: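 HepG2 transiently transfected with multiplex GAL4-UAS reporter units including a human RARa–GAL4 chimera; 24 h compound exposure. Reporter mRNA quantified by RT-PCR, 6-FAM labeling and capillary electrophoresis; gain of signal versus DMSO.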

The target in assay [19] is Peroxisome proliferator-activated receptor gamma (Homo sapiens) (UniProt P37231). In words: ATG_PPARg_TRANS: Attagene TRANS-FACTORIAL HepG2 Assay for human Peroxisome Proliferator-activated Receptor-gamma (PPARg) (AID 2283007; active means hit-call score of the fitted dose curve at least 0.9, where 1 is the maximum). The procedure, abridged: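 A TRANS-format multiplexed reporter assay measures activity of an exogenous chimeric NR-Gal4 protein in HepG2 cells. After 24 h of chemical exposure, reporter transcripts are amplified, fluorescently labelled and sized by capillary electrophoresis, with gain of signal scored against DMSO.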
Peroxisome proliferator-activated receptor gamma (Homo sapiens), sequence (P37231 whole entry, looked up, the tested form may be a part): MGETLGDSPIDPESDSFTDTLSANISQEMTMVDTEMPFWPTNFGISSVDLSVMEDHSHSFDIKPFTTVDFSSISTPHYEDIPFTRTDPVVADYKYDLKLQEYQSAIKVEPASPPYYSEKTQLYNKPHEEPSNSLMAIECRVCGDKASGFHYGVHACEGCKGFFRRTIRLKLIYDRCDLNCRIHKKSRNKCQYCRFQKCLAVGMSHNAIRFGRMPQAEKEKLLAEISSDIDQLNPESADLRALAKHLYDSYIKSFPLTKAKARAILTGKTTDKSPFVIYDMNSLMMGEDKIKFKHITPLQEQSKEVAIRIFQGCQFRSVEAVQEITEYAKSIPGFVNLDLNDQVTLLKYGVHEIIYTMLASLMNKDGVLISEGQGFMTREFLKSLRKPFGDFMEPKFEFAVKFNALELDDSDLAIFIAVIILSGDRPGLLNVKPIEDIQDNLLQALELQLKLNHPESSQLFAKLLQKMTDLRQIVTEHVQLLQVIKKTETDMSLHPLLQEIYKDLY

Nuclear receptor subfamily 1 group I member 2 (Homo sapiens), sequence (O75469 whole entry, looked up, the tested form may be a part): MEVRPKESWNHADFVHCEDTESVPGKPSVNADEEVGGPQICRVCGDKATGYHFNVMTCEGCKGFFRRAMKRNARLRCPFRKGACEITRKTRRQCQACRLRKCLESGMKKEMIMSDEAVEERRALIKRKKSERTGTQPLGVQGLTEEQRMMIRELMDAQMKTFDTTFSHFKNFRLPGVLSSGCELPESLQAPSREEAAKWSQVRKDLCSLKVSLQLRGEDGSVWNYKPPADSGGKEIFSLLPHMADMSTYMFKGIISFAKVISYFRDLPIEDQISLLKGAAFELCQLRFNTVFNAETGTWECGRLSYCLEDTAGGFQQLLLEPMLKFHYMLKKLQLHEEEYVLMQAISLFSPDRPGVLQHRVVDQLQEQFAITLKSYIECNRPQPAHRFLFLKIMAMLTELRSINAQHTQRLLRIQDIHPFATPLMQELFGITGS
Retinoic acid receptor alpha (Homo sapiens), sequence (P10276 whole entry, looked up, the tested form may be a part): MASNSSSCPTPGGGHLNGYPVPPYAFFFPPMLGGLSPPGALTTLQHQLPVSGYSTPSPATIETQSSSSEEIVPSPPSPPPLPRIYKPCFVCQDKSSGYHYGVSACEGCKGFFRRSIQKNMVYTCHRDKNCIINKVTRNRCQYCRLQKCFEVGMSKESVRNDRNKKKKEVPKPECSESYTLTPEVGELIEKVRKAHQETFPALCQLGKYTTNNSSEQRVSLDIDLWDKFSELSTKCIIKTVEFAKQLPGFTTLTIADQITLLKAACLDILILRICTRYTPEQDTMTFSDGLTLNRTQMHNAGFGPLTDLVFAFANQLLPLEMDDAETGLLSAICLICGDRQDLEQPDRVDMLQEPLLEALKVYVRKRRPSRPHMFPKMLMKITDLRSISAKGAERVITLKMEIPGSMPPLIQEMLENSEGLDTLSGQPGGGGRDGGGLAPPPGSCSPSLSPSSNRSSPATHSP
human RAR-related Orphan Receptor beta (RORb), RORB (gene 6096), sequence (Q92753 whole entry, looked up, the tested form may be a part): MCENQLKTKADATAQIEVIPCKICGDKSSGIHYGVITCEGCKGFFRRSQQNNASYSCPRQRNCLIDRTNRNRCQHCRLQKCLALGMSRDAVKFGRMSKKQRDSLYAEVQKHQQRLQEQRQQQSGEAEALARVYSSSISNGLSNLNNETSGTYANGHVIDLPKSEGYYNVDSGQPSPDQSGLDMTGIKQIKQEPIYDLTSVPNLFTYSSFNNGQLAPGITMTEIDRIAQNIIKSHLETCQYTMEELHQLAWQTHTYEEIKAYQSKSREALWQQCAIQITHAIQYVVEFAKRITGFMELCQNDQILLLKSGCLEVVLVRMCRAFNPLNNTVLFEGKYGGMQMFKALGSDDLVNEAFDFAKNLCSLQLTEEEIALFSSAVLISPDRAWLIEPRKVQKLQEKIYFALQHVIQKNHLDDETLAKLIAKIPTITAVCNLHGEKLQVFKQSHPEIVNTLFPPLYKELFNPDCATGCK

On to `CCc1cc(SCc2sc(-c3ccc(C(F)(F)F)cc3)nc2CN2CCN(c3ccc(OC)cc3)CC2)ccc1OCC(=O)O`, for which the call in assay [1], in assay [5], in assay [12], in assay [13] and in assay [14] was inactive. In addition, the AC50 in [2] is 20.2 µM (active); in [3] it was 4.51 µM (active); in assay [4], 8.42 µM (active); in assay [6], 12.4 µM (active); in assay [7] it was 7.74 µM (active); in [8] it was 0.00449 µM (active). Besides, the AC50 was 29.9 µM (active) in assay [9], 9.19 µM (active) in assay [10] and 4.69 µM (active) in [11].

For `CCCCCCCCCCCCCCCO`, the outcome in assay [1], in assay [2], in assay [3], in assay [4], in assay [5] and in assay [6] was inactive. Moreover, the compound was classed as inactive in assay [16], in assay [8] and in assay [14]. The values for the AC50 in assay [7], in assay [15] and in assay [10] were 35.6 µM (active), 36.5 µM (active) and 14.7 µM (active), respectively.

`CCN(C(=O)c1cc(C)cc(OC[C@H](C)Nc2ccncc2)c1)C(C)C`: the outcome in assay [1], in assay [2], in assay [4], in assay [5], in [6] and in assay [7] was inactive. In addition, the outcome in assay [15], in assay [17], in assay [18], in [10], in [19] and in assay [12] was inactive. For the same compound, the outcome in assay [13] was inactive. Besides, the AC50 was 8.92 µM (active) in assay [3] and 7.38 µM (active) in assay [11].

For `C1N2CN3CN1CN(C2)C3`, the compound was called inactive in assay [1], in assay [2], in assay [3], in assay [4], in assay [5] and in assay [6]. In addition, the result in [7], in [15], in assay [9], in assay [18], in [10] and in assay [11] was inactive.
